High-throughput results as filed in PubChem BioAssay.
HT1080 IDH1KD tx: kills HT-1080 cells with IDH1 knockdown; HT-1080 IDH1 knockdown viability, ATP luminescence, 48 h; Potency, µM (doses to about 46.1 µM), for the others: top-dose activity, negative = toxicity, hits mostly cytotoxic; actives 2% (n = 360,000); AID 686971;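 also: 0% = DMSO wells and -100% = cell-free medium wells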
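In this qHTS, HT-1080 cells depleted of IDH1 are exposed for 48 h at 37 °C to compound titrations. Toxicity is scored from CellTiter-Glo luminescence, with DMSO as full viability and medium alone as none.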
KB-3-1 cytotox: kills parental KB-3-1 adenocarcinoma cells; AID 1347075; actives 1.4% (n = 400,000); KB-3-1 viability, CellTiter-Glo ATP luminescence, 72 h; Potency, µM (doses to about 46.1 µM), usual class: cytotoxic; also: nearly all actives have a fitted effect of over 60% in size
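Cytotoxicity in the drug-sensitive parental line KB-3-1 was scored as loss of CellTiter-Glo luminescence following 72 h incubation with compound. Values come from curve fitting of normalized concentration-response data.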
KB-V1 MDR tox: kills drug-selected multidrug resistant KB-V1 cells; KB-V1 MDR cells viability, CellTiter-Glo, 72 h; Potency, µM (doses to about 46.1 µM), actives largely listed as cytotoxic; actives 3.4% (n = 400,000); AID 1347076; also: nearly all actives have a fitted effect of over 60% in size
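Readout: CellTiter-Glo luminescence, 10 min after addition. Cells: KB-V1 MDR subline, 72 h at 37 degrees C with compound. Analysis: corrected, normalized data fitted to concentration-effect curves.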
HT1080NT lethal: kills 2HG-producing HT-1080-NT fibrosarcoma cells; actives 1.6% (n = 360,000); HT-1080-NT fibrosarcoma viability, CellTiter-Glo ATP luminescence, 48 h; Potency, µM (doses to about 46.1 µM), for inactives: at the highest dose activity, negative = less viability, most hits filed as cytotoxic;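 also: NT is the 2HG producing partner of a matched IDH1 knockdown line; 0% = DMSO-treated cells and -100% = media-only wells without cells; nearly all actives have a fitted effect of over 55% in size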
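Viability by CellTiter-Glo luminescence after 48 h compound exposure at 37C of HT-1080-NT cells (750/well, RPMI, 5% FBS). % activity scaled between DMSO wells and medium-only wells, then curve-fitted and categorized by curve class.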
* marks the source's active call; other numbers are inactive results; i = inactive; u = inconclusive; x = no result given; ! = not confirmed by another sample. Compounds with a hit are over-represented: about 5.7% of the library has one in this group of screens. Calls follow the shape of the dose curve; as a rule, active = well fitted curve in the direction sought with a large enough effect; inconclusive = small, poorly fitted or top-dose-only effect, or another doubt; inactive = no such curve, though single readings can be large; an effect the other way counts as inactive or inconclusive. Unless noted, % is scaled to controls: 0 for no effect and ±100 for the full control effect; potency is read from the fitted curve at half-maximal effect.

SMILES	HT1080 IDH1KD tx	KB-3-1 cytotox	KB-V1 MDR tox	HT1080NT lethal
Cc1nc2ccccc2nc1SCC(=O)c1ccccc1	-6%	u	2.6µM*	1%
Cc1nnsc1C(=O)N/N=C/c1ccccc1	24%	i	i	8%
COc1ccc(/C=C/CN2CCC(CO)(Cc3ccccc3Cl)CC2)cc1	23µM*	u	u	23µM*
Cc1cc2c(cc1C)N(C(=O)CCl)CC(=O)N2	23µM*	u	u	u
COc1ccc(N2C(=O)Cc3cc(OC)c(OC)cc3C2c2ccc(F)cc2)cc1 (stereo unspecified)	x	i	i	x
Clc1nc(NCc2cccs2)c2[nH]cnc2n1	x	i	i	x
CC(=O)c1cccc(NC(=O)c2cc3c(s2)-c2c(C)cccc2OC3)c1	x	i	i	x
CCN1CCN(Cc2ccc(NC(=O)c3cc(NC(=O)N4CCNC4=O)cc(OC)c3)cc2C(F)(F)F)CC1	-23%	u	u	-11%
CCC1CCCCN1C(=O)c1nn(-c2ccc(C)cc2)c(=O)c2c1c1ccccc1n2C (stereo unspecified)	x	i	u	x
O=C(NNS(=O)(=O)c1ccccc1)c1cnn(-c2ccccc2)c1-n1cccc1	1%	i	16µM*	u
CS(=O)(=O)N(CC(=O)NC1CCCC1)C1CCCCC1	18%	i	i	2%
Cc1cc(NC(=O)CSc2ccccc2)no1	-2%	i	i	-6%
CC(=O)c1ccc(N2CCN(S(=O)(=O)c3ccc(-c4cnc(C5CC5)o4)cc3)CC2)cc1	21µM*	i	u	15µM*
CC1CCCCN1S(=O)(=O)c1ccc2c(c1)oc(=O)n2CC(=O)Nc1ccc(Cl)cc1 (stereo unspecified)	x	i	i	x
C=CCNC(=S)N/N=C/c1ccc(-c2ccc(OC)cc2)o1	u	u	7.3µM*	u
CCOC(=O)c1sc(NC(=O)CN2CCCC2)c(C(=O)OCC)c1C	21%	i	i	12%
COc1ccc(/C=C/C(=O)N2CCN(c3ccccn3)CC2)cc1OC	0%	i	i	-8%
Cc1cc(C2N=C(N)Nc3nc4ccccc4n32)c(C)n1-c1ccccc1Cl (stereo unspecified)	u	i	i	u
Cc1cccc(C(=O)NCC(=O)N2CCCC2)c1	18%	i	u	u
COc1cc2c(cc1OC)CN(C(=O)c1ccc(Cl)c(S(=O)(=O)N3CCCC3)c1)CC2	0%	i	21µM*	-8%
C=CCOc1nc2c(c(=O)n(C)c(=O)n2C)n1Cc1ccc(Cl)cc1	18%	u	2.9µM*	3%
COc1cc2nc(NC(=O)c3ccc(S(=O)(=O)N4CCc5ccccc54)cc3)sc2cc1OC	x	u	7.3µM*	x
CN1CCN(c2ncnc3c2[nH]c2ccc(F)cc23)CC1	-23%	i	i	0%
Cc1ccc(NC(=O)C(C)Sc2nc(-c3ccccc3)c(C#N)c(=O)[nH]2)c(C)c1 (stereo unspecified)	x	i	i	x
O=C(NCCc1ccccc1)c1ccc2c(c1)N(Cc1ccc(Cl)cc1)C(=O)CS2	x	23µM*	i	x
SMILES	HT1080 IDH1KD tx	KB-3-1 cytotox	KB-V1 MDR tox	HT1080NT lethal
CC(C)(c1ccccc1)c1ccc(OCCCNCCO)cc1	18µM*	u	u	u
CC1CCN(CC(CS(=O)(=O)c2ccc([N+](=O)[O-])cc2)N2CCC(C)CC2)CC1 (stereo unspecified)	5%	5.2µM*	u	-3%
O=C(NC(Cc1ccccc1)c1nc2ccccc2[nH]1)c1ccc(Cl)c([N+](=O)[O-])c1 (stereo unspecified)	u	i	i	21µM*
COc1ccccc1C(NC(=O)C1CCN(CCOc2ccc(Cl)cc2Cl)CC1)c1ccccn1 (stereo unspecified)	15µM*	i	i	u
O=C(NCc1ccc2c(c1)OCO2)NC1CCCCC1	13%	i	i	10%
CN1CCN(CC(=O)Nc2c(C(=O)c3ccccc3)oc3ccccc23)CC1	21µM*	i	i	23µM*
CCOC(=O)Cn1c(=O)oc2cc(S(=O)(=O)N3CCN(c4ccc(Cl)cc4)CC3)ccc21	x	i	i	x
COc1ccc(C2Nc3ccccc3C(=O)N2Cc2ccco2)cc1 (stereo unspecified)	x	i	i	x
CC1CCCN(S(=O)(=O)c2ccc(C(=O)Nc3ccccc3-c3nc4ccccc4[nH]3)cc2)C1 (stereo unspecified)	9%	i	i	10%
CCOC(CCn1c(SCc2cccc([N+](=O)[O-])c2)nc2ccccc2c1=O)OCC	-28%	i	i	u
COC(=O)c1ccc(OCC2c3cc(OC)c(OC)cc3CCN2C(=O)COc2ccc(Cl)cc2)cc1 (stereo unspecified)	x	i	i	x
CCCCCCc1nnc(NC(=O)OCC)s1	13%	i	16µM*	-3%
COc1ccc(C=C2NC(=O)NC2=O)cc1O	-6%	i	i	0%
Cc1cc(Cl)ccc1OCC(=O)N1CCCCC1	13%	i	i	17%
Cc1cc(SCC(=O)N/N=C/c2ccccc2C(=O)O)c(C)cc1Br	-5%	i	u	0%
CN(C)c1ccc(/C=C/c2ccnc3ccccc23)cc1	x	12µM*	u	x
O=C(c1ccc(Cl)c(S(=O)(=O)N2CCCCCC2)c1)N1CCCCC1	-9%	i	i	-7%
CCOC(=O)c1[nH]c2ccc(F)cc2c1NC(=O)CN1CCN(C/C=C/c2ccccc2)CC1	26µM*	i	u	21µM*
CCOC(=O)c1cnc2ccc(OC(F)(F)F)cc2c1Nc1ccccc1C(=O)O	x	i	i	x
CCOc1ccc(NC(=O)c2cccc(OC(=S)N3CCOCC3)c2)cc1	-5%	i	u	-1%
COc1cc2nc(N3CCCN(C)CC3)nc(N3CCN(C)CC3)c2cc1OC	-11%	x	x	-14%
CCCNC(=O)N(C)C[C@@H]1Oc2cc(C#C[C@H](C)O)ccc2S(=O)(=O)N([C@H](C)CO)C[C@H]1C	7%	i	i	13%
C=C(C)[C@@H]1C2=CC(C(=O)OC)=C(C[C@@H](C(=C)C)[C@H]3O[C@H]3C3=C[C@H]1OC3=O)O2	3.5µM*	x	x	4µM*
CCOC(=O)c1ccc(N2C(=O)c3n[nH]c(C)c3C2c2ccc(OCC)cc2)cc1 (stereo unspecified)	x	23µM*	u	x
Cc1cc2c(cc1C)C(c1ccccc1OC(C)C)CC(=O)N2 (stereo unspecified)	2.3µM*	5.8µM*	u	4.1µM*
Cc1noc(C)c1C(=O)Nc1sc(C)c(-c2ccccc2)c1C#N	26%	13µM*	4.1µM*	9%
C/C=C/c1c(F)c(F)c(Oc2ccc(C(=O)O)cc2)c(F)c1F	3%	i	i	16µM*
CCOc1ccc(-n2c(=O)c3c4c(sc3n(CC(=O)NC(C)CC)c2=O)CCC4)cc1 (stereo unspecified)	x	i	i	x
Cc1ccc(C(C)NC(=O)CSc2ccc(S(=O)(=O)N3CCOCC3)cn2)cc1C (stereo unspecified)	-4%	i	18µM*	-2%
COc1cc(/C=N/Nc2ccccc2C(F)(F)F)ccc1O	2%	i	i	3%
